Assay results reported in the supplement of paper PMC12636033.
± gives the standard deviation of the averaged measurements. Whole data set: some 33,000 sequences, median “E-score (rank enrichment, -0.5 to 0.5)” near -0.0075, cut for the highest 2% near 0.23. Only a selection was taken, and the highest values are over-represented in it overall.

These sequences were tested on WT Max(13-93) synthetic (M65Nle) (assay: PBM 8-mer E-score (E-score (rank enrichment, -0.5 to 0.5)); higher = stronger preferential binding).
Protocol: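 Protein binding microarray (universal PBM chip covering all 10-mers in fixed probe flanks) with chemically synthesized human Max(13-93) bHLH-LZ analogs (not full-length Max) bearing noncanonical residues (hArg, Tha, Aib, Nle at 65) and aromatic Cys staples. Read-out per 8-mer (and its reverse complement): E-score (rank-based enrichment, -0.5 to 0.5) and Z-score of median probe intensity.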

Sequence | PBM 8-mer E-score
ACGAAAAA | 0.221 ± 0.056
AACCATTC | 0.0337 ± 0.04
CCCCCATC | 0.0485 ± 0.11
AGCTCAAA | -0.101 ± 0.07
TGCCACAA | -0.0153 ± 0.13
AACCATGC | 0.162 ± 0.018
GATATAAA | 0.0778 ± 0.026
ACGTGATA | 0.373 ± 0.04
AAATATGA | 0.261 ± 0.023
AATCACGC | 0.188 ± 0.042
AACTATAA | 0.269 ± 0.028
CGTCGAAG | -0.152 ± 0.018
AGATAATG | 0.241 ± 0.012
CCGACGGA | -0.238 ± 0.0081
ACGACATG | 0.0526 ± 0.047
CATACACG | 0.238 ± 0.086
CTATAAAC | -0.0175 ± 0.061
CGACCGTA | -0.107 ± 0.19
CATGTCCA | 0.124 ± 0.026
ACACTTAT | 0.0681 ± 0.02
CCAGAATA | -0.0319 ± 0.024
AACATGTC | 0.12 ± 0.037

Sequence | PBM 8-mer E-score
GAAGGAGC | -0.0442 ± 0.0094
CCAAACCA | 0.037 ± 0.03
AAAACATA | 0.0863 ± 0.034
GAACATGC | 0.164 ± 0.015
GAAGACAA | -0.00129 ± 0.039
AGGTAAGA | -0.0352 ± 0.073
CCGTGTCA | 0.0378 ± 0.022
AACCACTT | 0.109 ± 0.14
ACGTGAAG | 0.0785 ± 0.02
CGTGCTAC | 0.2 ± 0.061
ATCACGCA | 0.0746 ± 0.08
AGACTTAC | 0.0412 ± 0.036
CACACGAC | 0.13 ± 0.11
ATTTATTA | 0.152 ± 0.031
GCGCTACA | -0.115 ± 0.006
AAACTACA | 0.219 ± 0.021
CATTATCA | 0.242 ± 0.09
AAATGGTG | -0.0479 ± 0.077
AACCACAT | 0.282 ± 0.045
CCCTCCCA | 0.262 ± 0.0086
AATTAAAT | 0.253 ± 0.024
CGCTCGCC | -0.158 ± 0.02

Sequence | PBM 8-mer E-score
AAATGTTG | -0.0126 ± 0.086
ACAACGTC | -0.0474 ± 0.05
CTTACTCA | 0.0397 ± 0.06
CTGCCAAC | -0.111 ± 0.013
CATGCTTA | 0.246 ± 0.045
GTATTATA | 0.251 ± 0.046
AATATGAA | 0.279 ± 0.013
CGCATGTA | 0.0311 ± 0.051
CCGACCCG | -0.101 ± 0.18
ATTTAAAG | 0.0962 ± 0.044
ACTTAATA | 0.21 ± 0.015
GAGCGCTA | -0.0703 ± 0.047
GGAAGGAA | 0.0471 ± 0.045
ATAATTAA | 0.22 ± 0.13
ACGTGCAC | 0.391 ± 0.021
CCAAAACC | 0.0915 ± 0.13
CGTGGCTA | 0.193 ± 0.013
ACCACGTC | 0.0378 ± 0.15
ATGATCGC | -5e-06 ± 0.043
ACACACGG | -0.09 ± 0.023
TACGTGGA | 0.109 ± 0.08
ACCGTTGA | -0.15 ± 0.014

Sequence | PBM 8-mer E-score
ACCTCAAT | -0.0496 ± 0.16
AAAAATTT | 0.14 ± 0.091
CATTAGAA | 0.0359 ± 0.086
CATGCACG | 0.186 ± 0.11
CATATACC | -0.0092 ± 0.047
ATTTCTAG | 0.0411 ± 0.07
GTGTCCTA | -0.012 ± 0.016
GAAGAACA | 0.209 ± 0.057
ATACGCTC | 0.0772 ± 0.0077
CCATATCA | 0.0654 ± 0.064
ACAGAACG | -0.0169 ± 0.0023
CCACGCGG | 0.433 ± 0.024
ATGTGTAG | 0.25 ± 0.041
GTTAAATA | 0.257 ± 0.1
GGTCCCAC | -0.0853 ± 0.11
CATTCATC | 0.048 ± 0.036
ATCAATTA | 0.225 ± 0.04
TCACGTGA | 0.444 ± 0.018
AAGTGCCT | -0.106 ± 0.055
CACGCGGA | 0.351 ± 0.014
